Compounds with a hit are over-represented: about 0.89% of the library has one in this group of screens.
A1 inhib – inhibitors of A1. MEF A1-2A-BIM cells, caspase-Glo luminescence, 3 h; percent of clofoctol signal, DMSO as zero. caspase activation, % (no concentration beside the values). 0.51% of 21,000 active. AID 2241;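 active means most replicate scores above 10, or exactly half above 10 with mean activity above 10; inconclusive means mean activity below 10 while half the replicates exceed 10; inactive means most replicate scores below 10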;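 further: effector caspase 3 and 7 activity cleaving a DEVD luciferin substrate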
BJeLR viability – lowers viability of BJeLR cells | BJeLR fibroblasts viability, CellTiterGlo ATP luminescence, 48 h; HRASV12, hTERT and SV40 LT/ST transformed | viability loss activity score, % (test concentration not listed) | AID 2275 | 0.64% of 30,000 active; in the data active means viability loss activity score above about 50%; inconclusive means no clear call, values can overlap the other calls; inactive means below about 35%;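 further: higher score means fewer live cells and less ATP luminescence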
* hit, by the source's call; ? = inconclusive; nt = no result shown.

SMILES | A1 inhib | BJeLR viability
Cc1cc(C)cc(NC(=O)CN2C=NS(=O)(=O)c3ccccc32)c1 | 0.8 | 2.5
Cc1ccc2oc(=O)c3cc(C(=O)NC(C)C)sc3c2c1 | nt | 4.4
COc1ccc(/C=C2\C(=O)C3(C)CCC2C3(C)C)cc1 (stereo not given) | 0.6 | -3.2
CC1(C)CC(=O)C=C(Sc2nc3cc(Cl)ccc3s2)C1 | 0.1 | 69.0*
c1csc(CSc2nc3ccccc3[nH]2)c1 | nt | 5.4
CCOC(=O)N1CCC(NC(=O)Nc2ccc(F)cc2)CC1 | nt | -0.6
O=C(Nc1cccc(Br)c1)c1cccc2c1C(=O)c1ccccc1-2 | 26.3* | 0.8
N#Cc1ccc(NC(=O)Cc2ccccc2)cc1 | nt | 3.5
CC1CCCCN1S(=O)(=O)c1ccc2c(c1)oc(=O)n2C (stereo not given) | nt | 10.6
Nc1ncnc2c1cnn2-c1ccccc1 | -0.8 | 3.6
CC(=O)NCCOc1ccc(C2CCCCC2)cc1 | -0.2 | 0.8
CC(C)N1CN=C(Nc2nc3ccccc3o2)NC1 | -0.7 | 0.3
COc1cc([C@@H]2c3cc4c(cc3[C@@H](OC3OC5COC(C)OC5C(O)C3O)[C@H]3COC(=O)[C@H]23)OCO4)cc(OC)c1O (stereo not given in full) | 1.4 | 52.5*
Cc1ccc(SC(=O)c2c(C)noc2-c2cc(C)on2)cc1 | 9.8* | 1.3
Cc1cc(C)cc(NC(=O)CN2C(=O)CCc3ccccc32)c1 | 10.9* | 0.3
N#Cc1c(SCC(=O)c2ccccc2)nc2c(c1C(F)(F)F)CCCC2 | nt | -7.8
COC(=O)c1cc(NC(=O)c2cccc(Cl)c2)cc(C(=O)OC)c1 | 0.0 | -2.3
COc1cc(Nc2nc(SCC(=O)c3ccc(O)c(O)c3)nc3ccccc23)cc(OC)c1 | -0.1 | 5.2
CC(C)(C)Nc1ncnc2c1sc1nc3c(cc12)COC(C)(C)C3 | nt | -2.8
N#Cc1c(N)nc(Sc2ccc(Cl)cc2)c(C#N)c1-c1ccccc1 | 42.5* | 5.7
COc1ccc(CC(N)C(=O)N[C@H]2[C@@H](O)[C@H](n3cnc4c(N(C)C)ncnc43)O[C@@H]2CO)cc1 (stereo not given in full) | 58.0* | 19.0
COc1ccccc1CC(=O)Nc1ccc(-c2nc3ccccc3[nH]2)cc1 | 28.6* | 23.1
CCCn1nc(NC(=O)c2cccc(Cl)c2)c2cc3cc(C)ccc3nc21 | 12.2* | -6.7
O=C1Nc2ccccc2/C1=C/C(=O)c1ccc(Cl)cc1 | 65.2* | 64.7*
CN(C(=O)c1ccc2c(Cl)c3c(nc2c1)CCCC3)C1CCCCC1 | nt | -3.9
SMILES | A1 inhib | BJeLR viability
O=C(NCCO)c1nnc(-c2cccc(Cl)c2)o1 | nt | 5.8
COC(=O)C1=C(O)/C(=C/c2ccccc2OC)N=C1C | nt | 0.1
CCOC(=O)c1ccc(NC(=O)c2oc3c(c2C)-c2nn(Cc4ccc(C)cc4)cc2CC3)cc1 | 21.8* | 2.9
CN1CCN(S(=O)(=O)c2ccc(Br)cc2)CC1 | 0.4 | 9.2
CC(C)C(=O)N1N=C(c2ccc(NS(C)(=O)=O)cc2)CC1c1ccccc1 (stereo not given) | nt | -14.1
CCOC(=O)c1cnc(N2CCOCC2)nc1N | -6.1 | 9.9
COc1ccc(NC(=O)C2CCCCN2S(=O)(=O)c2ccc(C(C)(C)C)cc2)cc1 (stereo not given) | nt | 3.0
COc1ccc(-c2nc3ccccc3s2)cc1 | -6.9 | 60.0*
Cc1ccc(C(=O)CC(=O)C(=O)Nc2ccc(S(=O)(=O)N3CCOCC3)cc2)cc1C | nt | -4.0
CCCCNc1c(C(=O)OCC)c(C)nc2c1cnn2CC | -0.7 | 79.9*
COc1cc(CC(C)C(C)Cc2ccc(O)c(OC)c2)ccc1O (stereo not given) | 8.3 | 117.7*
O=C(CN1CCN(Cc2ccc(Cl)cc2)C1=O)NCC1COc2ccccc2O1 (stereo not given) | nt | -1.1
CCCc1nc(N)c(C#N)c(-c2ccccc2)c1CC | 1.1 | 3.5
CC(C)=CCc1c(O)cc(O)c2c1O[C@H](c1ccccc1)CC2=O | 22.6* | 1.8
C=C(C)C(=O)O[C@H]1CC(=C)C2C[C@H](O)[C@](O)(CO)C2[C@H]2OC(=O)C(=C)[C@H]12 (stereo not given in full) | 0.4 | -11.2
CCCOc1ccc2nc(NC(=O)OC)[nH]c2c1 | 2.4 | 58.1*
Cc1cccc2nc(-c3cccc(NC(=O)C(C)C)c3)cn12 | nt | -0.4
C/C=C(/C)C(=O)O[C@H]1CC(C)(C)C[C@H]2C3=CCC4[C@@]5(C)CC[C@H](O[C@@H]6O[C@H](C(=O)O)[C@@H](O[C@@H]7O[C@H](CO)[C@H](O)[C@H](O)[C@H]7O[C@@H]7O[C@H](CO)[C@@H](O)[C@H](O)[C@H]7O)[C@H](O)[C@H]6O[C@@H]6O[C@@H](C)[C@H](O)[C@@H](O)[C@H]6O)C(C)(C)C5CC[C@@]4(C)[C@]3(C)C[C@@H](O)[C@@]12CO (stereo not given in full) | -4.1 | 127.1*
O=C(NCCn1ccc2ccccc21)c1cc(C(F)(F)F)cc(C(F)(F)F)c1 | nt | 5.4
Oc1c(C(c2ccncc2)N2CCCC2)ccc2cccnc12 (stereo not given) | 4.8 | 31.5
C[C@@H]1CC[C@]2(C(=O)O)CC[C@]3(C)C(=CCC4[C@@]5(C)CC[C@@H](O)[C@](C)(C(=O)O)C5CC[C@]43C)C2[C@H]1C (stereo not given in full) | 0.1 | nt
CCOC(=O)c1cnc(S/C=C/C(=O)c2ccc(C)cc2)nc1N | 1.5 | 90.1*
CCc1ccccc1NC(=O)C(C)(C)CC | 0.4 | 1.7
FC(F)(F)c1cc(NC(=S)NC2CCCCC2)cc(C(F)(F)F)c1 | -0.3 | 20.0
CCOc1ccc(NC(=O)Cc2ccccc2OC)cc1 | -4.8 | 3.1
SMILES | A1 inhib | BJeLR viability
CC(=O)OC[C@]12[C@@H](OC(C)=O)C[C@@H]3[C@@H](OC(=O)c4ccccc4)[C@]1(OC3(C)C)[C@H](C)C[C@H](OC(=O)c1ccccc1)[C@@H]2OC(C)=O | -0.8 | -2.0
N#CCSc1nc2ccccc2c(=O)n1CCCC(=O)NCc1ccco1 | -0.7 | -4.5
CN(C)c1ncnc2c1ncn2C1OC(CO)C(N)C1O (stereo not given) | 0.8 | 19.6
Cc1ccc(-c2nn(-c3ccccc3)cc2/C=N/O)cc1 | 0.1 | 3.7
Cn1c(=O)cc(OCC(=O)NCC2COc3ccccc3O2)c2ccccc21 (stereo not given) | nt | -4.2
O=C(C1CC1)N1c2ccccc2CCc2ccccc21 | 2.0 | 54.1*
c1cc(-c2nc3ccccc3s2)nc(-c2nc3ccccc3s2)c1 | 0.2 | -1.9
CCc1ccccc1NC(=O)CCN1C(=O)c2ccccc2C1=O | -0.4 | -4.0
O=C(CCn1c(SCc2cccc(F)c2)nc2ccccc2c1=O)NCCc1ccccc1 | 19.4* | -2.4
CC1CCCCC1N(C)C1CCN(CCNC(=O)/C=C/c2ccccc2)CC1 (stereo not given) | nt | -0.5

Source: PubChem BioAssay
